Data reported in the supplement of paper PMC11417369.
± gives the standard deviation of the averaged measurements. The full ranking holds about 25,000 sequences; the median of “ln(normalized median fluorescence intensity)” is about 10, and the highest 2% start at about 12. Only a selection was taken, and the highest values are over-represented in it overall.

What follows are sequences tested on PfAP2-G AP2 domain (GST-tagged) (assay: gcPBM binding intensity (ln(normalized median fluorescence intensity)); higher = stronger DNA binding).
Summary of the method: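 Using an Agilent 4 × 180k array, primer-extended double-stranded 36-bp intergenic genomic probes and negative controls were exposed for 1 h to GST-fused P. falciparum DNA-binding domains expressed in E. coli. Binding was carried out in 1× PBS with 1% milk, 0.2 mg/ml BSA, 0.5% salmon testes DNA and 0.03% Triton X-100, and protein was detected with Alexa488 anti-GST antibody and a 488 nm scan. Binding intensity is the highest Masliner-normalised natural-log median intensity across replicate spots of either probe orientation.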

| Sequence | gcPBM binding intensity (ln) |
| --- | --- |
| TGTACAACAATTTTTGCACACACCAAAACATAAAAT [CACACA_site1598] | 11.1 ± 0.2 |
| TAAAAATATTTTCATTGTACATATATATAAATATAT [XGTACX_site1123] | 10.9 ± 0.61 |
| AAATTATTATATATATGTACGTATAATGTATTTTGT [XGTACX_site2903] | 11.5 ± 1.1 |
| TTTATATGTTTTAAGTGTACACATATAATGTATTTT [XGTACX_site3069] | 11.6 ± 0.91 |
| AATAATAAATTATGGTGTACGCATTTGTATATATAC [XGTACX_site5417] | 11.7 ± 0.98 |
| TTTCTTTTTAAATAGGTGCATATTTTTATAAATATA | 10.1 ± 0.38 |
| TTATGTTCTTTAAAACCACACACCCCCCAACCCCCC [CACACA_site8742] | 11.6 ± 0.87 |
| AGATATTAAAACGTTACACACATTTATATATCTTCT [CACACA_site908] | 9.74 ± 0.2 |
| ATTTATTTCAATAAACTTCTTTTCTTTAACAATTAC [CACACA_negctrl_site1222] | 9.845 ± 0.035 |
| AATTTACAAAAAAGAAAAAAAAAAAAAAAGATACTT [CACACA_negctrl_site1434] | 9.65 ± 0.071 |
| TGTGTAGCTAGGGGGTTGCTAATTTTTGTTTTGACC [CACACA_negctrl_site634] | 10.9 ± 0.57 |
| GAGATATAAAAGTGTACACATATTGTTATCCATATT [CACACA_site5441] | 11.8 ± 1 |
| GAAATATTTGTAAAAACATGCATGGTACTTTTAAAA [TGCATGCA_site6] | 11 ± 0.7 |
| AAGTATAAATTAAAATGTACTTATAAAAAAAAAGAA [XGTACX_site7028] | 11.2 ± 0.72 |
| AAAGAAGGGGGGGGAAAAAAAAATAAAAGAGGAAAA [XGTACX_negctrl_site92] | 11 ± 0.77 |
| CATTATGTTGTAAATACACACATACAGATACATACA [CACACA_site4565] | 10.3 ± 0.16 |
| TAGAAGCATTGACACACACACATACATACACATACA [CACACA_site6802] | 10.2 ± 0.26 |
| TATATTTTTATTGAACGTACAAAAAGTCGAAAACAG [XGTACX_site3967] | 11.4 ± 0.74 |
| TACATATAAAAGTACACACACACACCCATATATATA [CACACA_site941] | 11.6 ± 1.1 |
| AACCACATGGTGTAATGTACATTACCTTAACAATAA [XGTACX_site3055] | 10.7 ± 0.42 |
| GTACAAAAAAAGTGTACACAAAGTAAGACTTTAATT [CACACA_site5068] | 11.7 ± 0.83 |
| TAATGGTATAAAAAATGTACATGTTTTTTTACAATT [XGTACX_site4285] | 11.2 ± 0.54 |
| TTAAATACTAAAAAGTGTACACATACATAAAAAATT [XGTACX_site6261] | 11.7 ± 0.92 |
| AACAGATAAAAGGGTACACACATATATACAAGTACA [CACACA_site7959] | 11.7 ± 0.83 |
| AAATTATTTCTTTGCGCATGTAGCTTTTATACTATT [TGCATGCA_site819] | 9.98 ± 0.16 |
| TAAAAATGGGAGGGGTGTACTACACAATAAAATTAT [XGTACX_site5641] | 11.6 ± 0.95 |
